Measurements reported in PubChem BioAssay.
Values joined by “and” are separate entries in the source; they are usually repeats but may differ in a detail not shown here. Identical values can stand only once. Active and inactive are the calls of the source.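 How the source made its calls, unless noted: active means compounds whose cell count with miR-34 switched on is under 0.7 times the count with it off; inactive means the rest.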

Experiments:
[1] = tested on: Aerobactin synthetase IucA (Klebsiella pneumoniae); test: inhibition of K. pneumoniae IucA enzyme – biochemical, Tocris library, absorbance (AID 1345561; call rule not given here;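 further: 100% = enzyme without compound and 0% = no enzyme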); details: purified IucA enzyme assay, absorbance (OD) read-out; stronger effect = lower value;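 tested at 8 µM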
[2] = viability loss with induced miR-34 in A549 – imaging, A549 dox-inducible miR-34, nuclei and caspase counts, primary screen (AID 1347080); details: A549 miR-34 inducible, Hoechst nuclei count, 48 h
[3] = galactose survival enhancers in mitochondrial complex I cybrids – cell-based, galactose medium, ATP luminescence, primary screen (AID 1645843;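 active means z-score of at least 1.8 in each of two replicates, scored against plate mean and spread of sample wells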;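 further: positive z means more ATP and so rescue of galactose-driven cybrid death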); details: complex I mutant cybrid cells, 72 h, stronger effect = higher value
[4] = stronger effect = lower value, cell number ratio, induced over uninduced
[5] = measured here: relative caspase fold change +Dox/-Dox
[6] = measured here: total cells with miR-34 induction, stronger effect = lower value
[7] = measured here: total cells without miR-34 induction

Compound | remaining activity [1] | fold change [2, 4] | fold change [2, 5] | cell count [2, 6] | cell count [2, 7] | z-score [3]
COc1cc([C@@H]2c3cc4c(cc3C(OC3OC5COC(C)OC5C(O)C3O)C3COC(=O)[C@@H]32)OCO4)cc(OC)c1O (some centres undefined) | 116% (inactive) | 1.07 (inactive) | 0.575 | 4900 | 4590 | -0.765 (inactive)
CC1c2ccccc2CN1CC1=NCCN1 (centres undefined) | 111% (inactive) | 0.985 (inactive) | 0.732 | 8400 | 8530 | -0.515 (inactive)
Cn1cc(/C=C2/C(=O)Nc3cccnc32)c2ccccc21 | 89.8% (inactive) | 0.833 (inactive) | 1.45 | 2650 | 3180 | -0.435 (inactive)
O=C(NCCCN1CCC2(CC1)OCc1ccccc12)[C@H]1CCCN1Cc1ccccc1 | 123% (inactive) | 0.953 (inactive) | 1.86 | 7790 | 8180 | -0.88 (inactive)
Cc1cc2nc3c(=O)[nH]c(=O)nc-3n(C)c2cc1C=O | 110% (inactive) | 1.04 (inactive) | 1.31 | 8790 | 8430 | -0.69 (inactive)
O=C1NN(C(=O)Nc2ccc(Br)cc2)[C@@H](c2ccccc2)[C@@H]1c1ccccc1 | 127% (inactive) | 0.887 (inactive) | 0.737 | 9100 | 10300 | 0.225 (inactive)
Oc1ccc(-c2c(-c3ccccc3)nn3c(C(F)(F)F)cc(C(F)(F)F)nc23)cc1 | 95% (inactive) | 0.915 (inactive) | 2.74 | 8170 | 8930 | 0.225 (inactive)
c1cc2c3c(c1)c1c(n3CCNC2)CCCC1 | 120% (inactive) | 0.921 (inactive) | 1.32 | 7680 | 8340 | -0.505 (inactive)
COc1cc(C[C@H]2C(=O)OC[C@@H]2Cc2ccc(OC)c(OC)c2)ccc1O | 104% (inactive) | 0.937 (inactive) | 0.733 | 4240 | 4530 | -0.76 (inactive)
C[C@H](NC[C@H](O)CP(=O)(O)Cc1ccccc1)c1ccc(Cl)c(Cl)c1 | 111% (inactive) | 0.949 (inactive) | 1.04 | 8740 | 9210 | 0.06 (inactive)
CCCOc1ccc(Br)cc1-c1cc(-c2ccc(Cl)cc2)[nH]c1-c1ccncc1 | 102% (inactive) | 0.969 (inactive) | 1.19 | 8200 | 8460 | 0.1 (inactive)
c1ccc(N2CCN(Cc3nc4ccccc4[nH]3)CC2)nc1 | 78.8% (inactive) | 0.909 (inactive) | 2.02 | 8260 | 9090 | 0.04 (inactive)
COC(=O)c1ccccc1NC(=O)c1ccc(F)cc1 | 99.3% (inactive) | 0.965 (inactive) | 0.872 | 7260 | 7520 | 0.635 (inactive)
Cc1ccc(CC2(O)CCN(CCOc3ccc(O)cc3)CC2)cc1 | 89.8% (inactive) | 0.939 (inactive) | 2.38 | 7760 | 8270 | -0.49 (inactive)
c1ccc(COCCCc2cnc[nH]2)cc1 | 112% (inactive) | 0.883 (inactive) | 2.69 | 8520 | 9640 | -0.18 (inactive)
CCCCCCNC(=O)Nc1ccc(S(=O)(=O)Nc2ccc(CCNC[C@H](O)COc3ccc(O)cc3)cc2)cc1 | 94.3% (inactive) | 0.938 (inactive) | 1.32 | 8320 | 8870 | -0.435 (inactive)
CC[C@H](CO)Nc1nc(Nc2cccc(-c3ccccn3)c2)c2ncn(C(C)C)c2n1 | 119% (inactive) | 1.12 (inactive) | 1.35 | 1500 | 1340 | -0.95 (inactive)
NC(=O)CCCCn1ccc(NC(N)=NCC(F)(F)F)n1 | 98.2% (inactive) | 0.945 (inactive) | 0.965 | 8750 | 9250 | 1.19 (inactive)
c1ncc(CC2CCNCC2)[nH]1 | 101% (inactive) | 0.95 (inactive) | 0.717 | 8900 | 9370 | 0.095 (inactive)
O=C(c1c(O)c2ccc(Cl)cc2[nH]c1=O)C1CC1 | 118% (inactive) | 0.973 (inactive) | 1.04 | 8250 | 8480 | -0.025 (inactive)

Compound | remaining activity [1] | fold change [2, 4] | fold change [2, 5] | cell count [2, 6] | cell count [2, 7] | z-score [3]
CSc1ccc([C@H]2CN3CCC[C@H]3c3ccccc32)cc1 | 123% (inactive) | 0.927 (inactive) | 1.33 | 7680 | 8280 | -0.51 (inactive)
C[N+](C)(C)CCCCCNCC12CC3CC(CC(C3)C1)C2 | 117% (inactive) | 0.943 (inactive) | 0.772 | 8560 | 9080 | -0.15 (inactive)
Cc1nnc(-c2ccc3occ(-c4ccc(S(C)=O)cc4)c3c2)o1 (centres undefined) | 113% (inactive) | 0.855 (inactive) | 1.35 | 4510 | 5270 | -0.44 (inactive)
CO[C@]12C[C@@H](COC(=O)c3cncc(Br)c3)CN(C)[C@@H]1CC1=CN(C)C3C=CC=C2C13 (some centres undefined) | 107% (inactive) | 0.94 (inactive) | 0.794 | 7700 | 8200 | 0.455 (inactive)
CN(C)[C@@H]1CCc2[nH]c3ccc(NC(=O)c4ccc(F)cc4)cc3c2C1 | 77.6% (inactive) | 0.87 (inactive) | 1.77 | 8840 | 10200 | 0.495 (inactive)
O=C(NCCCCN1CCN(c2cccc(Cl)c2Cl)CC1)c1ccc2c(c1)Cc1ccccc1-2 | 111% (inactive) | 0.929 (inactive) | 1.33 | 8390 | 9030 | -0.17 (inactive)
COc1cc(/C=C/c2ccc(OC)cc2OC)cc(OC)c1 | 117% (inactive) | 0.956 (inactive) and 0.973 (inactive) | 1.53 and 0.719 | 1820 and 3000 | 1910 and 3090 | -0.41 (inactive)
CNC(=O)[C@H]1O[C@@H](n2cnc3c(NCc4cccc(I)c4)ncnc32)[C@H](O)[C@@H]1O | 116% (inactive) | 0.865 (inactive) | 0.723 | 8280 | 9570 | 2.99 (active)
O=C1C(c2ccccn2)=[N+]([O-])c2ccccc21 | 123% (inactive) | 0.941 (inactive) | 0.616 | 8260 | 8780 | -0.62 (inactive)
COc1cc(OC)c(C(=O)CCCCN2CCC3(CC2)NC(=O)NC3=O)cc1NS(=O)(=O)c1ccc(C(F)(F)F)cc1 | 118% (inactive) | 0.962 (inactive) | 0.689 | 8560 | 8900 | -0.165 (inactive)
C/C(O)=C1/C(=O)[C@@H]2[C@H]3c4c[nH]c5cccc(c45)C[C@H]3C(C)(C)N2C1=O | 119% (inactive) | 0.988 (inactive) | 1.54 | 6050 | 6130 | -0.525 (inactive)
N[C@@H]1CCN(O)C1=O | 121% (inactive) | 0.981 (inactive) | 0.836 | 9080 | 9260 | 0.66 (inactive)
COC(=O)Nc1ccc2[nH]cc(CCNC(C)=O)c2c1 | 121% (inactive) | 0.99 (inactive) | 0.823 | 8200 | 8280 | -0.205 (inactive)
COc1ccc(NS(=O)(=O)c2ccc(I)cc2)cc1N1CCN(C)CC1 | 112% (inactive) | 0.956 (inactive) | 0.589 | 6570 | 6870 | -0.545 (inactive)
CN(C)CCC1(c2ccc(Cl)cc2)Cc2ccccc2C(=O)O1 (centres undefined) | 122% (inactive) | 0.975 (inactive) | 1.4 | 7700 | 7900 | -0.195 (inactive)
CNC(=O)[C@@H](Cc1ccccc1)N(C)C(=O)[C@@H](Cc1ccc2ccccc2c1)N(C)C(=O)/C=C/CC(C)(C)N | 99.8% (inactive) | 1 (inactive) | 0.957 | 9200 | 9170 | -0.39 (inactive)
CN(CCc1ccc(Cl)c(Cl)c1)CC(O)COc1ccc(NS(C)(=O)=O)cc1 (centres undefined) | 107% (inactive) | 0.951 (inactive) and 0.956 (inactive) | 1.56 and 0.961 | 4180 and 6530 | 4390 and 6830 | 0.67 (inactive)
CN1CCN(C2=Cc3ccccc3Oc3ccc(Cl)cc32)CC1 | 104% (inactive) | 0.963 (inactive) | 0.764 | 6800 | 7060 | -0.9 (inactive)
O=C(N/N=C/c1ccccc1O)c1ccccc1O | 106% (inactive) | 0.984 (inactive) | 1.5 | 4010 | 4070 | -0.59 (inactive)
